Laboratory results published in PubChem BioAssay AID1745845 (National Center for Advancing Translational Sciences (NCATS), 2022).
The campaign covered roughly 360,000 compounds. About 2,600 (0.72%) were called active. A call without a number means that no potency is given here. Another 5% or so got no clear call; they are omitted. For the sample, actives were picked, then their nearest neighbours and some compounds at random. Unmarked numbers belong to inactive results. The call rests on the fitted dose curve; in most records, active means well fitted inhibition curve with a large enough effect; inconclusive means small, poorly fitted or top-dose-only effect; inactive means no such curve, though single readings can be large or run the other way.

test: Primary qHTS for Inhibitors of ATXN expression; details: HEK-293 ATXN2-luciferase reporter, luminescence, 24 h; series mostly up to 57 µM; further: nearly all actives have a fitted effect of over 55% in size
Procedure, shortened: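 ATXN2-luciferase reporter cells (luciferase flanked by upstream and downstream ATXN2 gene portions) were treated 24 h at 37 °C with compounds at up to 57 uM. SteadyGlo luminescence gave expression; GF-AFC fluorescence gave viability.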
Potency means the concentration at half of the fitted maximal effect.

SMILES	Potency	activity change, negative = inhibition
CCc1nc2c(OCc3ccc(Cl)cc3Cl)cccn2c1N(C)C(=O)C(C)C	28.2 µM (active)	
CC(C)(C)c1cc(C(=O)O)c(NC(=O)Nc2ccc3[nH]ncc3c2)s1	inactive	
CCN(CC)CCNC(=O)c1c(C)[nH]c(C=C2C(=O)Nc3ccc(F)cc32)c1C	44.4 µM (active)	
CCC1=Nc2cc(C(=O)NCCCOC(C)C)ccc2Sc2ccc(C)cc21	inactive	
COc1ccc2c(c1)c(=Cc1ccc(N(C)C)cc1)c1cc(-c3ccccc3)[n+](C)n12	8.91 µM (active)	
CCCCOc1ccc(CN2C(=O)C(=O)c3cc(Br)cc(C)c32)cc1OC	31.6 µM (active)	
Cc1ccc(-c2nc(S(=O)(=O)c3ccc(C)cc3)c(N3CCCCCC3)o2)cc1	inactive	
COc1ccc(NC(=O)CSC2=Nc3ccccc3C3=NC(CC(=O)NCc4ccccc4OC)C(=O)N23)cc1Cl (stereo not given)	inactive	
C[C@H]1C[C@H]2[C@@H]3CCC4=CC(=O)C=C[C@]4(C)[C@@H]3C(=O)C[C@]2(C)[C@@]1(O)C(=O)CO	inactive	
C/C(=N\NC(=O)c1ccccc1F)c1ccccn1	3.98 µM (active)	
COCCCN1CCC(NC(=O)c2cc(Cl)c(N)c3c2OCC3)CC1	inactive	
CC1(C)[C@H](O[C@H]2O[C@H](C(=O)O)[C@@H](O)[C@H](O)[C@H]2O[C@@H]2O[C@H](C(=O)O)[C@@H](O)[C@H](O)[C@H]2O)CC[C@@]2(C)[C@H]1CC[C@]1(C)[C@H]2C(=O)C=C2[C@H]3C[C@@](C)(C(=O)O)CC[C@]3(C)CC[C@]21C	inactive	
CSc1ncnc2c1ncn2CCCNCc1ccco1	inactive	
O=C(N/N=C/c1ccccc1O)/C(=C/c1ccccc1)CCO	3.55 µM (active)	
COc1cccc(CNCCc2c[nH]c3ccccc23)c1OCc1ccccc1F	20 µM (active)	
COc1ccc(CCNC(=O)CCCn2c(=O)c3ccccc3n(Cc3ccc(C)cc3)c2=O)cc1OC	inactive	
CCOC(=O)c1c(C)oc2nc(C)nc(Nc3ccc(CC)cc3)c12	inactive	
COc1cc(OC)c2ccc(=O)oc2c1C(CCN1CCN(c2ccccc2)CC1)c1ccc2c(c1)OCO2 (stereo not given)	inactive	
O=[N+]([O-])c1ccccc1/C=C/CN1CCCC(CO)C1 (stereo not given)	inactive	
Cc1ccc2[nH]c(=O)c(CN(CCCN(C)C)C(=O)Nc3cccc(Cl)c3)cc2c1	15.8 µM (active)	
COc1ccccc1N1CCN(c2ncnc3onc(-c4ccc(F)cc4)c23)CC1	inactive	
CCN(CC)CCOC(=O)c1ccc(NC(=O)CNC(=O)c2ccccc2)cc1	inactive	

SMILES	Potency	activity change, negative = inhibition
CC(C)Cc1ccc(-c2cc3nc(NCc4cccc(Cl)c4)ccn3n2)cc1	inactive	
O=C(O)c1cc([N+](=O)[O-])c(Nc2cccc3ccccc23)c([N+](=O)[O-])c1	inactive	
CCN(CC)CCN(C(=O)c1cccc([N+](=O)[O-])c1)c1nc2ccc(OC)cc2s1	inactive	
CCCCCCCc1ccc(CCc2cccc(O)c2C(=O)O)cc1	inactive	
COc1ccc(C2CC(c3ccccc3)=NN2C(=O)COC(=O)COc2ccccc2)cc1 (stereo not given)	inactive	
C/C(=N\NC(=O)Cc1ccc(Cl)cc1)c1ccccn1	3.16 µM (active)	
O=C(Nc1cccc2cccnc12)c1cccc2c(Br)cccc12	inactive	
Cc1cccc(C(C)C)c1NC(=O)C(NS(=O)(=O)c1cccc2nsnc12)c1ccccc1 (stereo not given)	inactive	
COCOCCn1cc(CN2CCS(=O)(=O)N(Cc3ccc(-c4ccc(OC)cc4)cc3)C(CC(C)C)C2=O)nn1 (stereo not given)	28.2 µM (active)	
CCC(=O)N(CCc1ccccc1)Cc1cc2cc(C)ccc2[nH]c1=O	inactive	
CCOc1cccc2c1N[C@@H](c1ccc(C(=O)O)cc1)[C@H]1CC=C[C@@H]21	inactive	
CC1CCCCN1S(=O)(=O)c1ccc(F)c(C(=O)Nc2ccccc2C(F)(F)F)c1 (stereo not given)	inactive	
COC(=O)c1ccc2c(c1)N(CC(=O)Nc1ccc(C)c(C)c1)C(=O)c1ccccc1S2	inactive	
CC(C)C[C@H]1CNC(=O)C(=O)N1C[C@H]1CCCN1C[C@H](Cc1ccc(O)cc1)N1C[C@H](CC(C)C)N(CC2CCCCCC2)C(=O)C1=O	inactive	
Cc1ccc(C(NC(=O)C2CCN(CCOc3ccc(Cl)cc3Cl)CC2)c2ccccn2)cc1 (stereo not given)	28.2 µM (active)	
Cc1ccc2nc(-c3ccco3)c(Cc3cccc(Cl)c3)n2c1	inactive	
COc1ccc(Cn2ccc3nc(C)c(C(=O)Nc4ccc(C)c(F)c4)cc3c2=O)cc1	inactive	
Cc1ccccc1CSc1nc(-c2ccccc2)nc2c1Cc1c(CO)cnc(C)c1O2	inactive	
CCCCC[C@H](C)N1C[C@@H](COCc2ccccc2)Oc2cc(N3CCC[C@@H]3CO)ccc2S1(=O)=O	inactive	
CC=C(C(=CC)c1ccc(O)cc1)c1ccc(O)cc1	inactive	
COc1ccccc1OCCCn1c(-c2ccc(Cl)cc2)nc2ccccc2c1=O	inactive	
COC(=O)c1cc(OC)ccc1-c1ccc(OC)cc1	inactive	

SMILES	Potency	activity change, negative = inhibition
COc1ccc(-c2noc(CSc3nnc(-c4ccccc4)n3-c3ccc(F)cc3)n2)c(OC)c1	inactive	
CC(C)(C)NC(=O)NC(=O)COC(=O)Cc1ccc(Cl)cc1Cl	inactive	
CCOC(=O)[C@]12CCCC=C1N(Cc1cccc3ccccc13)C(=O)[C@H](CC(=O)NCC13CC4CC(CC(C4)C1)C3)C2	inactive	
O=C(CCC(=O)Nc1ccccc1)N/N=C/c1ccccc1F		10.2% [at 11.3 µM]
CCCOc1cccc(C(=O)Nc2cccc(NC(=O)c3ccc(C(C)(C)C)cc3)c2)c1	inactive	
O=C(NC(Nc1nc2ccc([N+](=O)[O-])cc2s1)(C(F)(F)F)C(F)(F)F)c1ccccc1	0.891 µM (active)	
CCOC(=O)C/C(C)=N\Nc1ccc([N+](=O)[O-])cc1[N+](=O)[O-]	inactive	
CCOc1ccc(-c2nonc2NC(=O)c2oc3ccc(C)cc3c2C)cc1OCC	inactive	
COc1ccc(CCNS(=O)(=O)c2cccc3cccnc23)cc1OC	inactive	
OC(c1ccccc1)(c1ccccc1)C1CCN(CCCOc2ccccc2)CC1	inactive	
COc1cccc(C(=O)NCC(=O)OCc2cc(=O)n3ccsc3n2)c1	inactive	
O=C(Nc1nnc(-c2ccccc2F)s1)c1ccccc1F	inactive	
Cc1cc(C)c2nc3nc(C)cc(C)c3c(N)c2c1	25.1 µM (active)	
O=C(CCl)N(Cc1cccc([N+](=O)[O-])c1)c1cccc(Cl)c1	2.38 µM (active)	
CCOCCCNC(=O)c1cn(CC)c2ccc(S(=O)(=O)N3CCc4ccccc4C3)cc2c1=O	inactive	
CCCN1CCN(CCCNC(=O)Cn2nc(CC)n3c(cc4occc43)c2=O)CC1	inactive	
Cc1cccc(-c2nc(SCC(=O)Nc3cc(C)on3)c3c(=O)n(C)c(=O)n(C)c3n2)c1	inactive	
COc1ccc(-n2nc3c(N4CCC(C(=O)NCc5ccccc5)CC4)nnc(C)c3c2C)cc1	inactive	
Cc1cc(Br)cn2c(Cc3cccc(F)c3)c(-c3cccc(Br)c3)nc12	inactive	
C=CCn1c(COc2cccc3cccnc23)nnc1SCC(=O)OC	inactive	
Cc1c2cnn(-c3ccccc3)c(=O)c2c(C)n1C(C)C(=O)Nc1ccc(Br)cc1F (stereo not given)	inactive	
CN1C(=O)C[C@H](C(=O)N[C@@H](Cc2cnc[nH]2)C(=O)N2CCC[C@@H]2C(N)=O)NC1=O	inactive	

SMILES	Potency	activity change, negative = inhibition
O=C(NCC12CC3CC(CC(C3)C1)C2)c1cc2nc(-c3ccccc3)cc(C(F)(F)F)n2n1	inactive	
COc1cc(NS(=O)(=O)c2cccs2)cc(OC)c1	inactive	
N=C1C(c2nc3ccccc3s2)=C(O)CN1NC(=O)c1ccc([N+](=O)[O-])cc1	inactive	
Cc1oc2ccc(O)c(CN3CCC(C)CC3)c2c1C(=O)Nc1ccccc1	inactive	
Cc1cccc(Nc2nc(C)nc(N)c2S(=O)(=O)c2ccccc2)c1	inactive	
O=C(CSc1cccc2cccnc12)N/N=C/c1cccnc1	22.4 µM (active)	
O=C1NCCc2[nH]c(-c3ccncc3)cc21	6.11 µM (active)	
O=C(CCN1CCN(C/C=C/c2ccccc2)CC1)Nc1ccccc1Cl	inactive	
CC(C)c1ccc(S(=O)(=O)Nc2ccc(O)c(Sc3nc4ccccc4s3)c2)cc1	inactive	
Cc1cc2ccccc2n1CCNC(=O)c1ccc(F)cc1	inactive	
CC(C)(c1ccccc1)c1ccc(OCCN2CCCC2)cc1	inactive	
COc1ccc(/C=C2\SC(=O)N(CCC(=O)NCCCn3ccnc3)C2=O)cc1	inactive	
COC(=O)[C@]12CCCCC=C1N(CCC1=CCCCC1)C(=O)[C@H](CC(=O)NCC1CCCCC1)C2	inactive	
C=CCC[C@@H](CCCCC)OC(=O)/C=C/[C@@H](O)[C@H](O)C[C@H](O)CC=C	inactive	
Cc1ccc(NS(=O)(=O)c2cc3c(cc2Br)NC(=O)CO3)cc1C	inactive	
Cc1nnc(C(=O)NC(C)(C)c2nc(C(=O)NCc3ccc(F)cc3)c(O)c(=O)n2C)o1	inactive	
CN(Cc1ccccc1)C(=O)c1cccc(C(=O)N(C)Cc2ccccc2)c1	inactive	
CCCCN1C(=O)C(C)=C(C)C1OCCc1ccc(OC)c(OC)c1 (stereo not given)	inactive	
COc1ccc(-c2ccc(CN3C(CC(C)C)C(=O)N(Cc4cn(CC5CCCCC5)nn4)CCS3(=O)=O)cc2)cc1 (stereo not given)	inactive	
